# Source: PubChem (several laboratories)
# Rtt109 Vps75 – inhibitors of C. albicans Rtt109/Vps75 HAT, primary screen, biochemical, ThioGlo CoA-SH fluorescence, plate reader; purified Rtt109/Vps75, 4 h; AID 540336, 2011; inhibition, % at 34.9 µM; actives 0.16% (n = 330,000);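 active = inhibition of at least 50% in every replicate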
# SKKanGAS inh – S. pyogenes SKKanGAS growth inhibitors in kanamycin, primary screen, streptokinase expression inhibitor project, SKKanGAS strain, BacTiter-Glo luminescence; 6 h; inhibition, % at 7.5 µM; actives 1.3% (n = 300,000); AID 1662, 2009;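 active = mean replicate score, as percent of positive control median, at least 50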;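 note: strain carries kanamycin resistance gene driven by streptokinase promoter and grows in 40 µg/ml kanamycin; loss of luminescence reflects streptokinase promoter inhibition or plain growth inhibition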
# TPT1 inhibitor – Candida albicans TPT1 enzyme inhibitors, primary screen, biochemical, fluorescence polarization | tRNA 2'-phosphotransferase TPT1 (Candida albicans SC5314) | inhibition, % at 5 µM | actives 0.81% (n = 300,000) | recombinant caTPT1, FP RNA substrate dephosphorylation;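 active = inhibition above the mean of all tested compounds plus 3 SD, set per screening campaign, cut at about 24% in these data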
# PHOSPHO1 block – PubChem AID 1565; Phosphoethanolamine/phosphocholine phosphatase (Homo sapiens), Q8TCT1; recombinant PHOSPHO1, absorbance phosphatase assay; inhibition, % at 13.3 µM; actives 1.1% (n = 290,000); in the data active = inhibition above about 60%
# Target sequence (Q8TCT1 whole entry, looked up): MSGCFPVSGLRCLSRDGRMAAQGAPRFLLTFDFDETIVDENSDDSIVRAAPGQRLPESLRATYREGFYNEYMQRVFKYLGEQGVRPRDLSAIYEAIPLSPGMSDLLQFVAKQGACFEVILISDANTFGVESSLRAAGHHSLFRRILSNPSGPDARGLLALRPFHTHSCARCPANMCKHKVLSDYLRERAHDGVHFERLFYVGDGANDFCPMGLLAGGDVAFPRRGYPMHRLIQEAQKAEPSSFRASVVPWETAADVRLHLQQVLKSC
# WT yeast gro inh – growth inhibition of WT strain, primary screen, mitochondrial fusion inhibitor project, WT and mutant strains, chemical genetic; mitochondrial fusion phenotypic screen; inhibition, % at 10 µM; actives 2.1% (n = 190,000); AID 1362, 2008; in the data active = inhibition above about 58%; tested in S. cerevisiae
# Platelet DG rel – inhibitors of platelet dense granule secretion, primary screen, cell-based, MLPCN, human platelets; human platelet-rich plasma, SFLLRN dense granule ATP release, luminescence; inhibition, %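 (compounds screened at 7.5 µM in platelet-rich plasma)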; actives 0.22% (n = 300,000);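 active = mean replicate score, as percent of positive control, at or above 50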
# caTPT1 confirm – Candida albicans TPT1 inhibitors, confirmation, biochemical, fluorescence polarization, triplicate; shares compounds with TPT1 inhibitor; recombinant caTPT1, RNase T1 coupled; inhibition, % at 5 µM; actives 74% (n = 2,400); AID 2149, 2009;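 active = inhibition above the primary screen limit, the mean inhibition of all tested compounds plus 3 SD, cut at about 25% in these data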
# RNase T1 counter – RNase T1 inhibitors, counter-screen for TPT1 inhibitor project, biochemical, fluorescence polarization; shares compounds with TPT1 inhibitor; inhibition, % at 5 µM; RNase T1 cleavage, 1536-well; actives 83% (n = 2,400);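 active = inhibition above the solvent-only control well mean plus 3 SD, limit set per screening run, cut at about 23% in these data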;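 note: inhibitors block cleavage so intact labeled substrate keeps polarization high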
# Target sequence (P00651 whole entry, looked up): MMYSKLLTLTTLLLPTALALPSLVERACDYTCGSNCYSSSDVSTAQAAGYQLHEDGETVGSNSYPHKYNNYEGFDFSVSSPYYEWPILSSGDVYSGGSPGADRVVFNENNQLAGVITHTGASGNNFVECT
# Numbers stand for hits; i = inactive; nt = no result given; ! = a repeat was not active. This is a sample that favours compounds with a hit; in the whole collection about 3.9% have one here.
SMILES,Rtt109 Vps75,SKKanGAS inh,TPT1 inhibitor,PHOSPHO1 block,WT yeast gro inh,Platelet DG rel,others
CN1CCC2(CC1)C(C#N)=C(N)NC(S)=C2C#N,i,i,50!,i,i,i,caTPT1 confirm=i;RNase T1 counter=28
CCN(C(C)=O)c1cccc(-c2ccnc3c(C#N)cnn23)c1,nt,nt,nt,i,i,nt,
Cn1ncc(Cl)c1C(=O)N1CCC2(CC1)OCCO2,i,51,i,i,nt,i,
CC(C)(C#CC(=O)O)OOC(c1ccccc1)(c1ccccc1)c1ccccc1,i,i,i,i,nt,i,
COc1ccc(Cn2c(O)c(C=NCCCn3ccnc3)c(=O)[nH]c2=O)cc1,i,i,i,i,i,i,
O=C(N/N=C/c1c(O)n(-c2cccc3ccccc23)c(=O)[nH]c1=O)c1ccncc1,i,i,45,i,nt,i,caTPT1 confirm=51;RNase T1 counter=66
CCCCCCC(=O)N/N=C/c1c(O)n(C(C)CC)c(=S)[nH]c1=O (stereo unspecified),i,90,i,i,nt,nt,
COc1cc(OC)c([C@H]2C=C(C)[C@H]3C[C@@H]2C3(C)C)c(OC)c1,i,97,i,nt,nt,i,
Cc1sc2ncnc(N3CCC(C(=O)Nc4ccc(C#N)c(Cl)c4)CC3)c2c1C,i,57,i,nt,nt,i,
CCN(CC)c1ccc(/C=C2\C(=O)NC(=O)N(CC3CCCO3)C2=O)cc1 (stereo unspecified),i,i,i,i,i,i,
CCOP(=O)(OCC)C(NC(=O)c1ccccc1)=C(Cl)Cl,i,i,i,i,i,i,
COC(=O)C1=C(c2c(C)noc2C)C[C@@H]2CC[C@H]1N2C(=O)NCCNC(C)=O,i,nt,nt,nt,nt,nt,
CCCCN=Cc1c(O)n(-c2c(C)cc(C)cc2C)c(=O)[nH]c1=O,i,i,33,i,i,i,caTPT1 confirm=34;RNase T1 counter=45
CCC1C=CC=CC[C@H](C)[C@@H](O)[C@](C)(O)C(=O)[C@@H](C)[C@H](O)[C@@H](C)C(=O)[C@H](C)[C@@H](O)[C@H](C)C=CC(=O)OC2[C@@H](C)C(CC1)OC1(CC[C@@H](C)C(C[C@H](C)O)O1)[C@@H]2C (stereo partly specified),nt,nt,i,nt,nt,nt,
O=C1NC(=S)N(c2ccc(Br)cc2)C(=O)/C1=C/N1CCN(C(=O)c2ccco2)CC1,i,i,86,i,i,i,caTPT1 confirm=37;RNase T1 counter=52
Fc1ccccc1CCNCc1cccc(Cl)c1Cl,i,i,i,i,i,i,
CCOc1cc(CNCCc2c[nH]c3ccccc23)cc(Cl)c1OCC,i,i,i,i,86,i,
S=C1NC2(CCCCC2)NC12CCCCC2,i,i,i,i,nt,i,
COC(=O)C(O)(c1ccc(NC(=S)NC(=O)c2ccc(Cl)cc2Cl)c(C)c1)C(F)(F)F (stereo unspecified),i,i,i,i,75,i,
CCOC(=O)C1=C(NC(=S)NC(=O)c2ccccc2)c2ccccc2CC12CCCC2,i,i,nt,i,73,i,
Cc1cccc(N2C(=O)/C(=C/N3CCN(C(=O)c4ccco4)CC3)C(=O)NC2=S)c1,i,i,30,i,i,i,caTPT1 confirm=i;RNase T1 counter=i
CN(C)c1ccc(/C=C/C=C/c2sc3ccccc3[n+]2C)cc1,i,i,i,i,nt,i,
CCNc1nc(Cl)nc(NC(C)C)n1,i,i,i,i,i,56,
Cc1cc(OC(=O)N(C)C)nc(SCc2c(Cl)cccc2Cl)n1,i,i,i,i,nt,i,
Clc1ccc(COC(Cn2ccnc2)c2ccc(Cl)cc2Cl)c(Cl)c1 (stereo unspecified),74!,108,i,i,i,i,
SMILES,Rtt109 Vps75,SKKanGAS inh,TPT1 inhibitor,PHOSPHO1 block,WT yeast gro inh,Platelet DG rel,others
O=c1[nH]c(=O)n(Cc2ccccc2)c(O)c1C=NCCCO,i,i,48,i,i,i,caTPT1 confirm=62;RNase T1 counter=76
Cc1cnc[nH]1,i,nt,nt,nt,nt,nt,
CC(=O)c1c(O)n(-c2cccc(Cl)c2)c(=O)[nH]c1=O (tested in a mixture with another compound),i,i,28,i,nt,i,caTPT1 confirm=34;RNase T1 counter=43
CN(C)[C@@H]1C(=O)C(C(N)=O)=C(O)[C@@]2(O)C(=O)C3=C(O)c4c(O)ccc(Cl)c4[C@@](C)(O)[C@H]3C[C@@H]12,i,109,i,i,nt,i,
COC(=O)C(O)(c1ccc(NC(=S)NC(=O)c2ccc(Cl)cc2Cl)cc1)C(F)(F)F (stereo unspecified),i,i,i,i,i,i,
O=C(NC1CCCCC1)Oc1cc2oc(=O)sc2cc1Cl,89,i,i,i,nt,i,
CCn1nc(-c2cccs2)nc2c(=O)n(C)c(=O)nc1-2,i,nt,nt,i,i,nt,
O=C(CCCc1ccccc1)NCCc1cnc[nH]1,i,i,i,i,nt,i,
CC(CC(C)(C)N1CC1)=NO,i,nt,nt,nt,nt,nt,
CCOc1c(Cl)cc(CNCCc2c[nH]c3ccccc23)cc1OC,i,i,i,i,i,i,
CCCCCCn1c(O)c(C=NCCCn2ccnc2)c(=O)[nH]c1=O,i,i,134,i,i,i,caTPT1 confirm=73;RNase T1 counter=89
O=c1c2ccccc2[nH]c(=S)n1-c1ccc2c(c1)OCO2,i,i,i,i,63,i,
O=C(N/N=C/c1c(O)n(CCc2ccccc2)c(=O)[nH]c1=O)c1ccccc1O,i,103,38,i,nt,i,caTPT1 confirm=43;RNase T1 counter=56
CCn1nc(/C=C/c2ccccc2)nc2c(=O)n(C)c(=O)nc1-2,i,i,nt,i,90,i,
Cc1ccc(N2C(=O)/C(=C/N3CCN(C(=O)c4ccco4)CC3)C(=O)NC2=S)cc1C,i,i,i,i,i,i,
O=C(O)C1C2c3ccccc3C(O)C1(C(=O)O)c1ccccc12 (stereo unspecified),i,nt,nt,nt,nt,nt,
CCN1/C(=C\C=C\C2=[N+](CC)c3ccccc3C2(C)C)C(C)(C)c2ccccc21,i,58,i,i,i,i,
COC(=O)C1=C(c2cccc(C#N)c2)C[C@@H]2CC[C@H]1N2C(=O)NC1Cc2ccccc2C1,i,nt,nt,nt,nt,nt,
C[C@]12CCC3C(CC[C@H]4C[C@H](O)[C@H](O)C[C@]34C)C1CC[C@@H]2O (stereo partly specified),i,nt,nt,nt,nt,nt,
CCOC(=O)C(O)(c1ccc(NC(=S)NC(=O)c2ccc(Cl)cc2Cl)c(C)c1)C(F)(F)F (stereo unspecified),i,i,i,i,77,i,
COC(=O)C1C2c3ccccc3C(c3ccccc32)C1(C)C(=O)OC (stereo unspecified),i,nt,nt,nt,nt,nt,
CN(C)c1ccc(/C=C/c2cc[n+](C)c3ccccc23)cc1,181!,nt,nt,i,78,nt,
